{"source": "PubChem BioAssay AID652180", "about": "(National Center for Advancing Translational Sciences (NCATS), 2013)", "note": "Records with an inconclusive call do not appear. Values without a mark were called inactive. The source made the active and inactive calls. Calls come from the whole dose curve; as a rule, active = well fitted inhibition curve with a large enough effect; inconclusive = small, poorly fitted or top-dose-only effect; inactive = no such curve, though single readings can be large or run the other way.", "data": [{"assay": "qHTS Assay for Lipid Storage Modulators: 3T3L1 Assay against Probe and Analogs", "details": "3T3-L1 lipid droplets, BODIPY imaging, oleic acid, 18-24 h; series mostly up to 46.1 µM; activity change, negative = decreased lipid storage: at the top concentration", "how_it_was_run": "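Lipid droplet number and size, plus cell count, were measured by imaging BODIPY- and Hoechst-stained 3T3L1 cells. Compounds (0.46% DMSO final) were co-incubated for 18-24 h with oleic acid, added at 400 uM, to induce droplets. Triacsin C served as control.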", "units": {"activity change, negative = decreased lipid storage": "%"}, "values": [{"smiles": "CCOC(=O)C1CCN(C(=O)C(C)(C)NC(=O)Nc2ccc(F)c(F)c2)CC1", "activity change, negative = decreased lipid storage": -37.2}, {"smiles": "Cc1cc2c(cc1C1(c3ccc(C(=O)O)cc3)CC1)C(C)(C)CCC2(C)C", "activity change, negative = decreased lipid storage": 111}, {"smiles": "CCOc1ccc(CCNC(=O)c2ccccn2)cc1OCC", "activity change, negative = decreased lipid storage": -36}, {"smiles": "O=C(NC1CCCc2c1cnn2-c1ccc(F)cc1F)c1cnccn1", "note": "(centres undefined)", "activity change, negative = decreased lipid storage": 81.4}, {"smiles": "CC(C)(C)OC(=O)NC1CCCc2c1cnn2-c1ccc(F)cc1F", "note": "(centres undefined)", "activity change, negative = decreased lipid storage": 54.4}, {"smiles": "Cc1cccc(-c2ccc3ncnc(NCc4cccc(F)c4)c3c2)c1", "activity change, negative = decreased lipid storage": 36.3}, {"smiles": "CCn1c(C(=O)NCCc2ccc(OC)c(OC)c2)cc2sccc21", "activity change, negative = decreased lipid storage": -29.2}, {"smiles": "O=C(NC1CCCc2c1cnn2-c1ccc(F)cc1F)c1cccs1", "note": "(centres undefined)", "Potency": "inactive"}, {"smiles": "CC(C)(C)OC(=O)NCCOCCOCCOCCn1ncc2c1CCCC2NC(=O)c1ccccn1", "note": "(centres undefined)", "activity change, negative = decreased lipid storage": -33.2}, {"smiles": "O=C(NCCc1ccc2c(c1)OCO2)c1cc2sccc2n1Cc1ccccc1", "activity change, negative = decreased lipid storage": -41.2}, {"smiles": "COc1nc(-c2ccc3c(c2)OCO3)n(-c2ccc(NC(=O)CSc3ccccc3)cc2)n1", "activity change, negative = decreased lipid storage": 6.57}, {"smiles": "CCOc1ccc(CCNC(C)=O)cc1OCC", "activity change, negative = decreased lipid storage": -8.63}, {"smiles": "CC1=C(C(=O)NC2CCCc3c2cnn3-c2ccc(F)cc2F)OCCO1", "note": "(centres undefined)", "activity change, negative = decreased lipid storage": 29.3}, {"smiles": "CCOC(=O)C1CCN(C(=O)C(C)(C)NC(=O)Nc2cccc(C(=O)OC)c2)CC1", "activity change, negative = decreased lipid storage": -25.1}, {"smiles": "CC(C)(NC(=O)Nc1ccccc1Cl)C(=O)N1CCC(C(=O)O)CC1", "activity change, negative = decreased lipid storage": -34.4}, {"smiles": "CCOc1cc(F)c(CCNC(=O)c2cc3sccc3n2Cc2ccccc2)cc1OCC", "Potency": "14.8 nM (active)"}, {"smiles": "O=C(NC1CCCc2c1cnn2-c1ccc(F)cc1F)C1CCCCC1", "note": "(centres undefined)", "activity change, negative = decreased lipid storage": 103}, {"smiles": "CCOc1ccc(CCNC(=O)c2cnon2)cc1OCC", "activity change, negative = decreased lipid storage": -17.2}, {"smiles": "CCOc1ccc(CCNC(=O)c2cc3sccc3n2CC=C(C)C)cc1OCC", "Potency": "833 nM (active)"}, {"smiles": "O=C(NC1CCCc2c1cnn2-c1ccc(F)cc1F)c1ccsc1", "note": "(centres undefined)", "activity change, negative = decreased lipid storage": 55.2}, {"smiles": "O=C(NC1CCCc2c1cnn2-c1ccc(F)cc1F)C1CCCCN1", "note": "(centres undefined)", "activity change, negative = decreased lipid storage": -11.6}, {"smiles": "CCOc1ccc(CCNC(=O)c2cc3sccc3n2CCN2CCN(C)CC2)cc1OCC", "Potency": "1320 nM (active)"}, {"smiles": "CCOc1cc(CCNC(=O)c2cc3sccc3n2Cc2ccccc2)cc(F)c1OCC", "Potency": "52.6 nM (active)"}, {"smiles": "Cc1ccc(NC(=O)c2ccc(CN3CCN(C)CC3)cc2)cc1Nc1nc(-c2cccnc2)cs1", "activity change, negative = decreased lipid storage": 55.2}, {"smiles": "CCOc1ccc(CCNC(=O)C2=C(C)OCCO2)cc1OCC", "activity change, negative = decreased lipid storage": -14}, {"smiles": "O=C(NC1CCCc2c1cnn2-c1ccc(F)cc1F)c1ccccc1", "note": "(centres undefined)", "Potency": "inactive"}, {"smiles": "O=C(N[C@H]1CCCc2c1cnn2-c1ccc(F)cc1F)c1ccccn1", "activity change, negative = decreased lipid storage": 98.8}, {"smiles": "CCOc1ccc(CCNC(=O)c2cc3sccc3n2Cc2ccccc2)c(F)c1OCC", "Potency": "526 nM (active)"}, {"smiles": "CCOC(=O)C1CCN(C(=O)C(C)(C)NC(=O)Nc2ccc(CN3CCOCC3)cc2)CC1", "activity change, negative = decreased lipid storage": 16.8}]}]}
